Screening results from PubChem.
The full list was thinned out, with hits kept by preference.
HT1080-NT tox – qHTS for induction of synthetic lethality in tumor cells producing 2HG: qHTS for the HT-1080-NT fibrosarcoma cell line. actives 1.6% (n = 360,000). Potency, µM (titrated, usually from 46.1 µM), inactives show at the top dose activity, negative = less viability, most hits filed as cytotoxic. AID 686970, 2013. HT-1080-NT fibrosarcoma viability, CellTiter-Glo ATP luminescence, 48 h;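 also: NT is the 2HG producing partner of a matched IDH1 knockdown line; potency is read from the fitted curve at half-maximal effect; 0% = DMSO-treated cells and -100% = media-only wells without cells; nearly all actives have a fitted effect of over 55% in size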
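Read-out is CellTiter-Glo luminescence after 10 minutes at room temperature, following 48 hours' compound treatment of HT-1080-NT cells (750 cells/well, RPMI, 5% FBS, 37 degrees C).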
12-LOX inh – Primary qHTS assay for inhibitors of human arachidonate 12S-lipoxygenase (ALOX12): Round 2; Polyunsaturated fatty acid lipoxygenase ALOX12 (Homo sapiens), P18054; purified 12hLO, xylenol orange hydroperoxide absorbance; Potency, µM (highest dose often 108 µM), without a hit: at the top dose activity change, negative = inhibition, hits mostly inhibitors; actives 1.1% (n = 580,000); AID 1671190, 2021; also: potency is read from the fitted curve at half-maximal effect
Target sequence (P18054 whole entry, looked up): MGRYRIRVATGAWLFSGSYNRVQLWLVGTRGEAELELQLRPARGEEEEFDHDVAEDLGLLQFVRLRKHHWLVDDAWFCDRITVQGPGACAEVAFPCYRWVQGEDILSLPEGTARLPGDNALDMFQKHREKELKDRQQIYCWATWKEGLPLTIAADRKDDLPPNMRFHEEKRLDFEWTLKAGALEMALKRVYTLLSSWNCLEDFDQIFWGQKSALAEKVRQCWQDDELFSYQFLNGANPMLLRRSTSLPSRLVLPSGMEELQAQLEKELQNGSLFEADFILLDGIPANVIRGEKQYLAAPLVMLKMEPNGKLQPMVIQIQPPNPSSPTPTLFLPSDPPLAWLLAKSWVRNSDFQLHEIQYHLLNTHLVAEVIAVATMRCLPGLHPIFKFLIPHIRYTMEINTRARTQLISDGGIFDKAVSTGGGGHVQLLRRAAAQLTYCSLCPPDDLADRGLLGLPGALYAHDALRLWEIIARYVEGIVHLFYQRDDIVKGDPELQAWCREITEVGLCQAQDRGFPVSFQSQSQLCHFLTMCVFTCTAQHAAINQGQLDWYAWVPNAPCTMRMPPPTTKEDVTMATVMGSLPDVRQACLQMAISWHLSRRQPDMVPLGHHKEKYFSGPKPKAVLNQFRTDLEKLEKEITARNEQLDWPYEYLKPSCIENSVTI
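Purified human 12hLO at 150 nM in 25 mM Hepes, 0.01% Triton X-100, pH 7.0, preincubated 15 min at room temperature with compound. Reaction started with 40 uM arachidonic acid, 30 min at room temperature. Hydroperoxide measured by Fe-xylenol orange, 573/405 nm absorbance ratio.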
HT1080 IDH1KD tx – qHTS for induction of synthetic lethality in tumor cells producing 2HG: qHTS for the HT-1080-IDH1KD cell line. HT-1080 IDH1 knockdown viability, ATP luminescence, 48 h. Potency, µM (highest dose often 46.1 µM), without a hit: at the top dose activity, negative = toxicity, most hits filed as cytotoxic. actives 2% (n = 360,000);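 also: potency is read from the fitted curve at half-maximal effect; 0% = DMSO wells and -100% = cell-free medium wells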
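In this qHTS, HT-1080 cells depleted of IDH1 are exposed for 48 h at 37 °C to compound titrations. Toxicity is scored from CellTiter-Glo luminescence, with DMSO as full viability and medium alone as none.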
DT40 TDP1 no CPT – qHTS for Inhibitors of human tyrosyl-DNA phosphodiesterase 1 (TDP1): qHTS in cells in absence of CPT; DT40 Tdp1-/- hTDP1 cells, no CPT, ATP luminescence, 48 h; Potency, µM (highest dose often 46.2 µM), without a hit: top-dose activity change, negative = growth inhibition, hits mostly inhibitors; actives 15% (n = 420,000); also: potency is read from the fitted curve at half-maximal effect; nearly all actives have a fitted effect of over 55% in size
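DT40 Tdp1-/-;hTDP1 cells, no CPT (DMSO vehicle only), 400 cells/well; compounds pin-transferred; ≥48 hr, 37 °C; CellTiter-Glo 30 min RT dark, luminescence read.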
TDP1 cell CPT – qHTS for Inhibitors of human tyrosyl-DNA phosphodiesterase 1 (TDP1): qHTS in cells in presence of CPT | AID 686979, 2013 | actives 12% (n = 420,000) | chicken DT40 Tdp1-/-;hTDP1 cells + 20 nM CPT, ATP luminescence, 48 h | Potency, µM (top dose mostly 46.2 µM), without a hit: at the top dose activity change, negative = growth inhibition, most hits filed as inhibitors; also: potency is read from the fitted curve at half-maximal effect; nearly all actives have a fitted effect of over 55% in size
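Chicken DT40 Tdp1-/- cells complemented with human TDP1, 400 cells/well, exposed to compounds plus 20 nM camptothecin for at least 48 h at 37 C; viability read as ATP content by CellTiter-Glo luminescence.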
IL-1B inflam inh – qHTS for Inhibitors of Inflammasome Signaling: IL-1-beta AlphaLISA Primary Screen | actives 4.7% (n = 360,000) | AID 743279, 2014 | THP-1 LPS/ATP IL-1B secretion, AlphaLISA, 16 h; hits give low values | activity change, % at 57.5 µM; in the data active = activity change below about -50%; inconclusive = mostly about -30% to -49%
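Secreted IL-1B measured by AlphaLISA bead assay after 16 h compound exposure of THP-1 cells; compounds (final up to 57.5 uM) added 1 h before LPS (250 ng/mL) and ATP (1.25 mM) stimulation; lower signal means less secretion.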
The depositor's hits bear a star; i = inactive; ? = inconclusive; · = no result given; [ ] = dose if it differs, or a comment. Unless noted, calls follow the shape of the dose curve; as a rule, active = well fitted curve in the direction sought with a large enough effect; inconclusive = small, poorly fitted or top-dose-only effect, or another doubt; inactive = no such curve, though single readings can be large; an effect the other way counts as inactive or inconclusive. Unless noted, % is scaled to controls: 0 for no effect and ±100 for the full control effect.

SMILES	HT1080-NT tox	12-LOX inh	HT1080 IDH1KD tx	DT40 TDP1 no CPT	TDP1 cell CPT	IL-1B inflam inh
COc1cc(OC)c(S(=O)(=O)Nc2ccccc2N2CCCCC2)cc1NC(C)=O	-2%	0%	0%	-3%	-2%	6
COc1ccc(NC(=O)[C@@H]2C[C@H](c3cccc(C(F)(F)F)c3)N(Cc3cnn(C)c3)C2)cc1	·	7%	·	·	·	·
c1ccc2c(c1)ncn2-n1cccc1	·	17%	·	·	·	·
COC(=O)c1sc(NC(=O)[C@@H](NC(=O)c2ccc(F)cc2)C(C)C)nc1C	·	-1%	·	·	·	·
Cc1cccc(-c2c3c(=O)n(C)c(=O)n(C)c3cn2-c2ccc(O)cc2)c1	-7%	?	-10%	?	?	7
CCOc1cc(/C=C2\SC(=NC)N(C)C2=O)c(Br)cc1OC(C)=O	13%	27%	4%	21µM*	?	15
O=C(Nc1ccc2c(c1)CCC2)C1CCN(c2c3c(nc4ncnn24)CCC3)CC1	?	7%	?	21µM*	23µM*	-18
CCC(Oc1ccccc1)C(=O)N1CCN(Cc2cc(=O)n3nc(-c4cccc(C)c4)sc3n2)CC1 (stereo unspecified)	·	-15%	·	23µM*	?	·
O=C(Nc1ccc(-c2nc3ccc(NC(=O)c4cccs4)cc3[nH]2)cc1)c1cccs1	·	?	·	1.6µM*	1.6µM*	-23
COc1ccc(C(=O)Nc2ccc3oc(-c4ccccc4F)cc(=O)c3c2)cc1OC	·	0%	·	·	·	·
COc1cc2c(NC3CCN(C(C)C)CC3)nc(N3CCCN(C)CC3)nc2cc1OCCCN1CCCC1	·	·	·	3.5µM*	5µM*	·
O=C(c1ccoc1)N1CCc2onc(C(c3ccccc3)c3ccccc3)c2C1	·	-2%	·	·	·	·
COC(=O)c1cc2oc(C)cc2n1CC(=O)Nc1ccc(C(C)C)cc1	·	7%	·	21µM*	7.3µM*	·
COc1ccccc1C(=O)Nc1nc2ccc(S(=O)(=O)N3CCCC3)cc2s1	·	-22%	·	-25%	-2%	·
CC(=O)N1CCc2c(sc(NC(=O)CSc3ccccc3)c2-c2nc3ccccc3s2)C1	·	?	·	10µM*	13µM*	·
Clc1ccc(SCCOCCN2CCCCC2)cc1	-25%	-13%	-25%	16µM*	?	0
Cc1c(Cl)cccc1Nc1ccccc1C(=O)O	7%	-12%	-12%	?	?	23
CCOc1ccc(CNC(=O)c2ccccc2NC(=O)c2nsc3ccccc23)cc1	·	-14%	·	18µM*	21µM*	·
COc1cc(OC)cc(C(=O)N[C@H](C(=O)NC23CC4CC(CC(C4)C2)C3)C(C)C)c1	-25%	0%	-22%	?	29µM*	33
CC(Oc1ccc(Cl)cc1)c1ccnn1S(=O)(=O)c1ccccc1 (stereo unspecified)	-18%	-6%	-19%	-4%	-17%	-12
O=C(c1ccc(Br)cc1)c1cc2ccc(O)cc2oc1=O	-4%	-25%	-10%	16µM*	?	-14
O=C(O)C(c1c[nH]c2ccccc12)N1CCN(Cc2ccc(Cl)cc2Cl)CC1 (stereo unspecified)	·	-5%	·	·	·	·
CN(C)c1ccc(CNc2ccccn2)cc1	13%	16%	23%	?	-23%	-9
COc1ccccc1-c1nnc(SCC(=O)Nc2ccc(N(C)C)cc2)n1-c1ccccc1	·	-52%	·	·	·	·
O=C1C(C=Nc2ccc(F)cc2)=C(O)c2ccccc21	14%	-20%	0%	-15%	8%	-16
SMILES	HT1080-NT tox	12-LOX inh	HT1080 IDH1KD tx	DT40 TDP1 no CPT	TDP1 cell CPT	IL-1B inflam inh
CCCC(=O)OCC(=O)NCc1ccc(Cl)cc1	5%	-4%	5%	8%	-1%	4
Cc1cccc(NC(=S)NC2CCCCC2)n1	?	40µM*	-20%	?	26µM*	45
CCc1noc(CN2CCC3(CC2)CC(=O)N(CCCc2ccccc2)C3)n1	·	27%	·	·	·	·
O=C(c1ccccn1)N1CCC(N2C(=O)C(O)C23CCCCC3)CC1 (stereo unspecified)	·	57%	·	·	·	·
CSc1ccc(CNCCCSc2ncccn2)cc1	-7%	-24%	-16%	-22%	?	-68*
CCCCC[C@H](C)N1C[C@H](COCc2ccccc2)Oc2cc(N3CC[C@H](O)C3)ccc2S1(=O)=O	?	-18%	?	?	?	-20
COc1ccccc1Nc1nc(-c2sc(NC(=O)c3ccccc3)nc2C)cs1	-28%	?	-20%	?	?	-21
O=C1CNC(=S)N1CCc1ccc(Cl)cc1	15%	141%	3%	16µM*	26%	-18
CC(=O)Nc1ccc(S(=O)(=O)[C@H]2CS(=O)(=O)C[C@@H]2N2CCOCC2)cc1	·	37%	·	·	·	·
Cc1cccc(NC2=C(Cl)C(=O)OC2OC(=O)c2ccco2)c1 (stereo unspecified)	?	-10%	-9%	21µM*	21µM*	-20
Oc1c(Cl)cc(Cl)cc1/C=N/NC(=S)NC1CC2C=CC1C2 (stereo unspecified)	?	?	21µM*	12µM*	?	-13
Nc1ccc2ccc(N)cc2c1	·	5%	·	·	·	·
CCn1cnc2cc(NCc3cccs3)ccc21	13%	4%	10%	3%	-25%	-2
Cn1c(/C=N/NC(=O)c2ccccc2Br)nc2ccccc21	?	-27%	?	18µM*	?	-9
Cc1ccc(-c2noc(COc3ccc4c(C)cc(=O)oc4c3)n2)cc1	·	5%	·	·	·	·
O=C(NCc1ccc2c(c1)CCN2C(=O)c1ccc(Cl)cc1)c1cccc(F)c1	·	3%	·	2%	7%	·
CN(C)c1ccc(CN(C)C2CCc3ccccc32)cc1 (stereo unspecified)	·	37%[176 µM]	·	·	·	·
COc1cc(/C=C2\C=Cc3ccccc32)cc(OC)c1OC	·	·	·	16µM*	?	·
